From PubChem BioAssay (Tox21)
Results filed as inconclusive are left out. The source made the active and inactive calls. The call rests on the fitted dose curve; in most records, active means well fitted curve in the direction sought with a large enough effect in the repeat runs; inconclusive means weak or mixed curves; inactive means no such curve, though single readings can be large; an effect the other way counts as inactive or inconclusive.

Key:
[1] = qHTS RealTime-Glo MT Cell Viability Assay in HepG2 cells - 40 hour (AID 1224870); further: nearly all actives have a fitted effect of over 50% in size
Summary of the method: (§1)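 Real-time viability: cells seeded at 600 per well together with NanoLuc and cell-permeant prosubstrate, compounds added after 5 h incubation. Luminescence tracked at 0, 8, 16, 24, 32 and 40 h of exposure.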

[2] = qHTS RealTime-Glo MT Cell Viability Assay in HEK293 cells - 16 hour (AID 1224872); further: nearly all actives have a fitted effect of over 50% in size; further: potency means the concentration at half of the fitted maximal effect; on activity change, negative = cytotoxicity: top concentration of the series differs between compounds
Summary of the method: (§2)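 Cells + reagent dispensed (600 cells/well, HEK293) → 5 h at 37 C/5% CO2 → 23 nL compound in DMSO pinned → 40 h at 37 C → luminescence read at 0, 8, 16, 24, 32, 40 h.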

[3] = qHTS RealTime-Glo MT Cell Viability Assay in HepG2 cells - 8 hour (AID 1224873); further: nearly all actives have a fitted effect of over 55% in size
Summary of the method: as §1

[4] = qHTS RealTime-Glo MT Cell Viability Assay in HEK293 cells - 40 hour (AID 1224874); details: RealTime-Glo luminescence; max response: hits give low values; further: nearly all actives have a fitted effect of over 50% in size; further: potency means the concentration at half of the fitted maximal effect
Summary of the method: (§3)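 Cells were seeded together with NanoLuc luciferase and a prosubstrate that viable cells reduce to a luciferase substrate. After a 5 h incubation at 37 C/5% CO2, compounds were added and luminescence was measured repeatedly during 40 h of treatment.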

[5] = qHTS RealTime-Glo MT Cell Viability Assay in HepG2 cells - 32 hour (AID 1224877); further: nearly all actives have a fitted effect of over 55% in size
Summary of the method: (§4)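 Real-time, nonlytic viability: 600 HepG2 cells/well mixed with NanoLuc enzyme plus prosubstrate; 5 h settle, compound (DMSO) added by pintool; luminescence monitored over 40 h at 37 C.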

[6] = A CellTox Green Cytotoxicity Assay to monitor cytotoxicity in HepG2 cells - 40 hour (AID 1224879); further: nearly all actives have a fitted effect of over 40% in size
Summary of the method: (§5)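 Read-out is fluorescence of a cyanine dye excluded from live cells that stains DNA of dead HepG2 cells, with signal proportional to cytotoxicity. Plates were read at 0, 8, 16, 24, 32 and 40 h after compound addition.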

[7] = qHTS RealTime-Glo MT Cell Viability Assay in HEK293 cells - 0 hour (AID 1224880); further: top concentration of the series differs between compounds; nearly all actives have a fitted effect of over 45% in size
Summary of the method: as §3

[8] = qHTS RealTime-Glo MT Cell Viability Assay in HepG2 cells - 16 hour (AID 1224885); further: nearly all actives have a fitted effect of over 50% in size
Summary of the method: as §4

[9] = qHTS RealTime-Glo MT Cell Viability Assay in HEK293 cells - 24 hour (AID 1224886); further: nearly all actives have a fitted effect of over 50% in size; further: potency means the concentration at half of the fitted maximal effect; on activity change, negative = cytotoxicity: top concentration of the series differs between compounds
Summary of the method: as §2

[10] = qHTS RealTime-Glo MT Cell Viability Assay in HepG2 cells - 0 hour (AID 1224889); further: nearly all actives have a fitted effect of over 50% in size
Summary of the method: as §4

[11] = A CellTox Green Cytotoxicity Assay to monitor cytotoxicity in HEK293 cells - 40 hour (AID 1224871); further: nearly all actives have a fitted effect of over 45% in size
Summary of the method: (§6)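 Nonlytic real-time cytotoxicity: HEK293 + CellTox Green reagent plated, 5 h preincubation, pintool compound addition (23 nL in DMSO), 37 C for 40 h, fluorescence measured at successive time points.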

[12] = A CellTox Green Cytotoxicity Assay to monitor cytotoxicity in HEK293 cells - 24 hour (AID 1224875); further: series mostly up to about 77 µM; nearly all actives have a fitted effect of over 45% in size
Summary of the method: as §6

[13] = A CellTox Green Cytotoxicity Assay to monitor cytotoxicity in HepG2 cells - 16 hour (AID 1224876); further: nearly all actives have a fitted effect of over 45% in size
Summary of the method: as §5

[14] = A CellTox Green Cytotoxicity Assay to monitor cytotoxicity in HepG2 cells - 24 hour (AID 1224878); further: nearly all actives have a fitted effect of over 45% in size
Summary of the method: as §5

[15] = A CellTox Green Cytotoxicity Assay to monitor cytotoxicity in HEK293 cells - 32 hour (AID 1224881); further: nearly all actives have a fitted effect of over 40% in size
Summary of the method: as §6

[16] = A CellTox Green Cytotoxicity Assay to monitor cytotoxicity in HepG2 cells - 0 hour (AID 1224882); further: nearly all actives have a fitted effect of over 35% in size
Summary of the method: as §5

[17] = A CellTox Green Cytotoxicity Assay to monitor cytotoxicity in HepG2 cells - 32 hour (AID 1224883); further: nearly all actives have a fitted effect of over 50% in size
Summary of the method: as §5

[18] = A CellTox Green Cytotoxicity Assay to monitor cytotoxicity in HEK293 cells - 8 hour (AID 1224884); further: nearly all actives have a fitted effect of over 35% in size
Summary of the method: as §6

[19] = qHTS RealTime-Glo MT Cell Viability Assay in HEK293 cells - 8 hour (AID 1224887); further: nearly all actives have a fitted effect of over 50% in size; further: potency means the concentration at half of the fitted maximal effect; on activity change, negative = cytotoxicity: top concentration of the series differs between compounds
Summary of the method: as §3

[20] = A CellTox Green Cytotoxicity Assay to monitor cytotoxicity in HEK293 cells - 16 hour (AID 1224888); further: nearly all actives have a fitted effect of over 35% in size
Summary of the method: as §6
On the % scale 0 is the no-effect control and ±100 the full control effect.

c1ccc(CCNc2nc(-c3ccccc3)cs2)cc1
inactive: Potency [1] | Potency [2] | outcome [3] | max response [4] -22.9% | Potency [5] | Potency [6] | Potency [7] | outcome [8] | Potency [9] | Potency [10]

CCCC(=O)OCCC(C)C
inactive: Potency [11] | Potency [2] | outcome [3] | max response [4] -1.39% | Potency [12] | Potency [13] | Potency [5] | Potency [14] | Potency [6] | Potency [7] | Potency [15] | Potency [16] | Potency [17] | Potency [18] | outcome [8] | Potency [9] | Potency [19] | Potency [20] | Potency [10]

CCCC(=O)OCc1ccccc1
inactive: Potency [1] | Potency [2] | outcome [3] | max response [4] 5.95% | Potency [12] | Potency [13] | Potency [5] | Potency [14] | Potency [7] | Potency [15] | Potency [16] | Potency [17] | outcome [8] | Potency [9] | Potency [19] | Potency [20] | Potency [10]

COC=O
inactive: cytotoxicity increase [11] -12.8% [at 6.97 µM] | activity change, negative = cytotoxicity [2] 11.7% [at 6.97 µM] | viability change, negative = cytotoxic [3] 6.21% [at 6.97 µM] | max response [4] 19.4% | activity change [12] -10.8% [at 6.97 µM, hits give high values] | cytotoxicity increase [13] -4.94% [at 6.97 µM] | activity change, negative = cytotoxic [5] 2.87% [at 6.97 µM] | cytotoxicity [14] -6.04% [at 6.97 µM] | cytotoxicity increase [6] -7.18% [at 6.97 µM] | activity change, negative = cytotoxicity [7] -6.16% [at 6.97 µM] | cytotoxicity increase [15] -12.1% [at 6.97 µM] | cytotoxicity [16] 0.137% [at 6.97 µM] | cytotoxicity increase [17] -4.32% [at 6.97 µM] | cytotoxicity increase [18] -11.8% [at 6.97 µM] | activity change, negative = cytotoxicity [9] 14.1% [at 6.97 µM] | activity change, negative = cytotoxicity [19] 3.22% [at 6.97 µM] | activity change [20] -10.1% [at 6.97 µM, hits give high values] | activity change, negative = cytotoxicity [10] -11.5% [at 6.97 µM]

Nc1nc(Cl)nc2c1ncn2[C@H]1C[C@H](O)[C@@H](CO)O1
inactive: Potency [1] | Potency [2] | outcome [3] | max response [4] -25.7% | Potency [12] | Potency [13] | Potency [5] | Potency [14] | Potency [6] | Potency [7] | Potency [15] | Potency [16] | Potency [17] | Potency [9] | Potency [19] | Potency [20] | Potency [10]

O=c1c2ccccc2oc2ccccc12
inactive: Potency [1] | max response [4] -17.5% | Potency [12] | Potency [13] | Potency [5] | Potency [6] | Potency [7] | Potency [16] | Potency [17] | Potency [18] | outcome [8] | Potency [9] | Potency [20] | Potency [10]

CCCc1nc(C)c2c(=O)[nH]c(-c3cc(S(=O)(=O)N4CCN(CC)CC4)ccc3OCC)nn12
inactive: Potency [1] | Potency [2] | outcome [3] | Potency [12] | Potency [13] | Potency [5] | Potency [14] | Potency [6] | Potency [7] | Potency [16] | Potency [17] | Potency [18] | outcome [8] | Potency [19] | Potency [20] | Potency [10]

O=C1c2ccccc2C(=O)C1c1ccc2cc(S(=O)(=O)O)cc(S(=O)(=O)O)c2n1
inactive: Potency [1] | Potency [2] | outcome [3] | max response [4] -25.3% | Potency [12] | Potency [13] | Potency [5] | Potency [14] | Potency [15] | Potency [16] | Potency [17] | Potency [18] | outcome [8] | Potency [9] | Potency [20]

O=C1c2ccccc2C(=O)c2c1ccc(O)c2O
inactive: Potency [1] | Potency [2] | outcome [3] | max response [4] -2.45% | Potency [12] | Potency [13] | Potency [5] | Potency [14] | Potency [7] | Potency [15] | Potency [16] | Potency [17] | Potency [18] | Potency [9] | Potency [19] | Potency [20] | Potency [10]

C=CC(=O)NC(C)(C)C
inactive: Potency [1] | Potency [2] | outcome [3] | max response [4] 1.33% | Potency [12] | Potency [5] | Potency [6] | Potency [7] | Potency [15] | Potency [16] | Potency [17] | Potency [18] | outcome [8] | Potency [9] | Potency [19] | Potency [20] | Potency [10]

CC1=C(C)C(=O)C(CCCCC#CCCCC#CCO)=C(C)C1=O
active: Potency [2] 601 nM | Potency [4] 674 nM | Potency [9] 601 nM | Potency [19] 535 nM
inactive: Potency [1] | Potency [12] | Potency [13] | Potency [14] | Potency [6] | Potency [7] | Potency [15] | Potency [16] | Potency [17] | Potency [20] | Potency [10]

CC(C)=CCC[C@H](C)CCO
inactive: Potency [1] | Potency [2] | outcome [3] | max response [4] -1.49% | Potency [12] | Potency [13] | Potency [5] | Potency [14] | Potency [7] | Potency [15] | Potency [16] | Potency [17] | Potency [18] | Potency [9] | Potency [19] | Potency [20] | Potency [10]

Cc1c(N=C=O)cccc1N=C=O
inactive: Potency [1] | Potency [2] | outcome [3] | max response [4] 2.75% | Potency [12] | Potency [13] | Potency [5] | Potency [7] | Potency [15] | Potency [16] | outcome [8] | Potency [9] | Potency [19] | Potency [20] | Potency [10]

CCCN(C1CCN(C(=O)C2CCNCC2)CC1)[C@@H]1CCc2ccc(OC)cc2C1
inactive: Potency [1] | outcome [3] | Potency [5] | Potency [7] | Potency [16] | Potency [19] | Potency [10]

CC(C)=CCC/C(C)=C/C=N/O
inactive: Potency [1] | Potency [2] | max response [4] -25.1% | Potency [13] | Potency [5] | Potency [14] | Potency [7] | Potency [16] | Potency [17] | Potency [9] | Potency [10]

Nc1ncnc2c1ncn2[C@@H]1O[C@H](CO)[C@@H](O)[C@H]1O
inactive: Potency [1] | Potency [2] | outcome [3] | max response [4] 6.09% | Potency [12] | Potency [5] | Potency [14] | Potency [6] | Potency [7] | Potency [15] | Potency [16] | Potency [17] | Potency [18] | outcome [8] | Potency [9] | Potency [19] | Potency [20] | Potency [10]
